{"source": "PubChem BioAssay AID1645875", "about": "(National Center for Advancing Translational Sciences (NCATS), 2021)", "note": "Records with an inconclusive call do not appear. Active and inactive are the calls of the source. The call rests on the fitted dose curve; in most records, active means well fitted inhibition curve with a large enough effect; inconclusive means small, poorly fitted or top-dose-only effect; inactive means no such curve, though single readings can be large or run the other way. Where a SMILES comes first, the peptide text is derived from it. The star is where a group is joined. AFC = O=c1cc(C(F)(F)F)c2ccc(N*)cc2o1"}
{"target": "N-terminal Xaa-Pro-Lys N-methyltransferase 1 (Homo sapiens) (UniProt Q9BV86)", "sequence (Q9BV86 whole entry, looked up)": "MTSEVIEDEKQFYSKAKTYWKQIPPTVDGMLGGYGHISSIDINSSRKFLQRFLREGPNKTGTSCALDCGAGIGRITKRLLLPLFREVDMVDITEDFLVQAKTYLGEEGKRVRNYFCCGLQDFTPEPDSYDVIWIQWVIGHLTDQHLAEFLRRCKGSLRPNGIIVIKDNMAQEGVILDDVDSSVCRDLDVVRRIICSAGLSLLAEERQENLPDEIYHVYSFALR", "assay": "Orthogonal qHTS for Inhibitors of N-terminal methyltransferase 1 (NTMT1): ThioGlo Assay", "details": "NTMT1 SAHH-coupled ThioGlo fluorescence, 30 min; series mostly up to 84.5 µM", "description": "Assay Submitter (PI): Rong Huang Ph.D. Purdue University, West Lafayette, IN 47907 The N-terminal methytransferase 1 is the first methyltransferase that methylates protein alpha-N-amines and plays an important role in regulating cell mitosis, chromatin interactions and DNA repair. It is observed to be over-expressed in various cancer patient tissues like malignant melanoma and colorectal cancer tissues. Knockdown of NTMT1 in cancer cells causes cell mitotic defects and enhances sensitivity to DNA damaging chemotherapeutics. […] These critical cellular processes in which NTMT1 is implicated, coupled with emerging links to cellular dysfunction, strengthen the inference that NTMT1 is a compelling novel anticancer target. Progress have been made in understanding the molecular properties of NTMT1 and the biological consequences of protein alpha-N-terminal methylation, but there are no specific small molecule probes available for NTMT1 to fully characterize its MTase activity. To address this unmet need, a panel of assay is created and established to enable quantitative high-throughput screening (qHTS) for novel, potent, and selective small molecule NTMT1 inhibitors. Two orthogonal qHTS that use different reagents (ThioGlo vs. MTaseGlo) are developed for primary robotic screening against the NCATS chemical library of more than 400,000 small molecules. Identified inhibitors are reacquired, validated, and further characterized. […] Early Translation Branch (ETB) National Center for Advancing Translational Sciences (NCATS) National Institute of Health (NIH)\nMaterials: NTMT1 enzyme, substrate SPKRIA, control peptide RCC1-6 is provided by the Huang laboratory. MTaseGlo Assay: PROTOCOL TABLE; SEQUENCE No. (e.g., 1, 2, 3, etc.); […] (e.g., Cells, Incubation, Reagent, etc.); VALUE; DESCRIPTION 1; Enzyme; 3 uL; Dispense enzyme mixture (final concentrations of 125 nM NTMT1) into Greiner 1536-well black / solid bottom assay plate (Greiner Bio One, Monroe, NC). 2; Compounds; 23 nL; Compounds (at various concentration) and 1uM final concentration of RCC1-6 (SPKRIA) control were transferred via a Kalypsys Pin Tool (Wako USA) equipped with a 1536-slotted pin array (Wako Automation, Richmond, VA). 3; Incubation; 1 min; Incubate at room temperature. 4; Substrate; 1 uL; Dispense 1 uL of substrate solution (100uM SAM, 10uM SAHH, 15uM ThioGlo3 final concentration) was added to the wells bringing the final assay volume to 4uL. The assay plate was covered with metal lids. 5; Detection; Fluorescence; Initial fluorescence readout (background signal) was detected using the ViewLux microplate imager with an excitation filter of 340 nm and 450 nm emission filter. 6; Incubation; 30 min; Assay plates were incubation at room temperature in the dark. 7; Detection; Fluorescence; Final fluorescence readout was detected using the ViewLux microplate imager with an excitation filter of 340 nm and 450 nm emission filter. The data was normalized to the background fluorescence."}
{"compound": "Cc1ccnc(NC(=S)N2CCN(c3cc(C(F)(F)F)cc(C(F)(F)F)c3)CC2)c1", "Potency": "4.35 µM (active)"}
{"compound": "COc1ccc(C2=Nn3c(nnc3-c3ccccc3F)SC2)cc1OC1CCCC1", "Potency": "inactive"}
{"compound": "Clc1ccc(Nc2nnc(Cc3ccncc3)c3ccccc23)cc1", "Potency": "62.2 µM (active)"}
{"compound": "Cc1cnc(Nc2ccc(F)cc2Cl)nc1-c1c[nH]c(C(=O)NC(CO)c2cccc(Cl)c2)c1", "note": "(stereo not given)", "Potency": "6.22 µM (active)"}
{"compound": "COc1cc2c(NC3CCN(C4CCCCC4)CC3)nc(N3CCCN(C)CC3)nc2cc1OCCCN1CCCCC1", "Potency": "43.5 µM (active)"}
{"compound": "NCC(O)C1CCCCCCC1", "note": "(stereo not given)", "Potency": "inactive"}
{"compound": "CC(C)c1cc(CNc2nc(Nc3cc(C4CC4)[nH]n3)cc(N3CCN(C)CC3)n2)on1", "Potency": "7.84 µM (active)"}
{"compound": "CCOc1ccccc1N1CC(c2nc3ccccc3n2CCCCOc2cc(C)ccc2C)CC1=O", "note": "(stereo not given)", "Potency": "inactive"}
{"compound": "O=C(Nc1ccc(S(=O)(=O)C(F)(F)F)cc1)C1=CCN(c2ncccc2C(F)(F)F)CC1", "Potency": "inactive"}
{"compound": "CCNC(=O)c1noc(-c2cc(C(C)C)c(O)cc2O)c1-c1ccc(CN2CCOCC2)cc1", "Potency": "inactive"}
{"compound": "COc1cc2c(NC3CCN(C(C)C)CC3)nc(N3CCCN(CC4CCCCC4)CC3)nc2cc1OCCCN1CCCCC1", "Potency": "inactive"}
{"compound": "Nc1ncnc2c1nc(N)n2[C@@H]1O[C@H](CO)[C@@H](O)[C@H]1O", "Potency": "27.8 µM (active)"}
{"compound": "CC(C)c1cc2c(c(O)c1O)[C@@]13CCCC(C)(C)[C@@H]1[C@H](OC3=O)C2=O", "Potency": "9.67 µM (active)"}
{"compound": "CC(=O)N[C@@H](CC(C)C)C(=O)N[C@@H](CCC(=O)O)C(=O)N[C@@H](CCC(=O)O)C(=O)N[C@@H](CC(=O)O)C(=O)Nc1ccc2c(C(F)(F)F)cc(=O)oc2c1", "note": "(Ac-LEED-{AFC})", "Potency": "44.1 µM (active)"}
{"compound": "COc1ccc(C2=Nn3c(nnc3-c3ccccc3C)SC2)cc1OC", "Potency": "34.5 µM (active)"}
{"compound": "O=C([C@@H]1CCCN(c2ccc3[nH]c(C4(n5cc(Cl)cn5)CC4)nc3n2)C1)N1CCCC1", "Potency": "22.1 µM (active)"}
{"compound": "Cc1cc(O)c2c(c1)C(=O)c1cc(O)cc(O)c1C2=O", "Potency": "27.4 µM (active)"}
{"compound": "COc1ccnc(NC(=S)N2CCN(c3cccc(Cl)c3Cl)CC2)c1", "Potency": "3.88 µM (active)"}
{"compound": "COc1cc2c(NC3CCN(C(C)C)CC3)nc(N3CCCCC3)nc2cc1OCCCN1CCCCC1", "Potency": "inactive"}
{"compound": "Oc1cc2c(c(Cl)c1O)CCNCC2c1ccccc1", "note": "(stereo not given)", "Potency": "30.8 µM (active)"}
{"compound": "Cc1cc(N2CCOCC2)cc2[nH]c(-c3c(NC[C@@H](O)c4cccc(Cl)c4)cc[nH]c3=O)nc12", "Potency": "13.9 µM (active)"}
{"compound": "COc1cc(N2CCC(O)CC2)ccc1Nc1nc(Nc2ccccc2S(=O)(=O)C(C)C)c2[nH]cnc2n1", "Potency": "19.7 µM (active)"}
{"compound": "COc1cc2nc(N3CCCC3)nc(NC3CC3)c2cc1OC", "Potency": "inactive"}
{"compound": "Cc1cc(C)c2c(N)c(C(=O)NCc3ccc(Cl)cc3)sc2n1", "Potency": "inactive"}
{"compound": "C=Cc1c(C)c2cc3[nH]c(cc4nc(cc5nc(cc1[nH]2)C(C)=C5CCC(=O)O)C(CCC(=O)O)=C4C)c(C)c3C=C", "Potency": "15.4 µM (active)"}
{"compound": "COc1ccc(-c2cc3c(C)nc(N)nc3n(C3CCC(OCCO)CC3)c2=O)cn1", "note": "(stereo not given)", "Potency": "13.9 µM (active)"}
{"compound": "COc1cc2c(NC3CCN(CC4CCCCC4)CC3)nc(N3CCCN(C(C)C)CC3)nc2cc1OCCCN1CCCCC1", "Potency": "12.3 µM (active)"}
{"compound": "OCc1ccc(-c2ccc(-c3ccc(CO)s3)o2)s1", "Potency": "19.2 µM (active)"}
{"compound": "Cc1cccc(/C=C/c2ccccc2)n1", "Potency": "inactive"}
{"compound": "COc1ccc(C2CC(=O)N3CN(C4CCCCC4)CSC3=C2C#N)cc1", "note": "(stereo not given)", "Potency": "6.89 µM (active)"}
{"compound": "CCOc1ccc(Nc2nc(-c3c(C)nc4ccccn34)cs2)cc1", "Potency": "3.12 µM (active)"}
{"compound": "CC[C@@H](C)Nc1cc(C(=O)NC2CC3CC[C@@H](C2)N3c2ccc(C(=O)C3CC3)cn2)c(C)cc1C(N)=O", "note": "(stereo not given in full)", "Potency": "35 µM (active)"}
{"compound": "COc1cc2c(NC3CCN(C(C)C)CC3)nc(N3CCCCC3)nc2cc1OCCOCCN(C)C", "Potency": "34.5 µM (active)"}
{"compound": "O=C(O)c1ccnc2cc(-c3nc4ccccc4n3CCN3CCCCC3)sc12", "Potency": "55.5 µM (active)"}
{"compound": "Cc1ccc(S(=O)(=O)Nc2cnccc2C(=O)Nc2nc(-c3cccc(C)c3)cs2)cc1", "Potency": "inactive"}
{"compound": "COc1ccc2nc(-c3cc(OC)c(OC)c(OC)c3)cc(C(=O)NCC(=O)Nc3ccc(C(C)=O)cc3)c2c1", "Potency": "31.2 µM (active)"}
{"compound": "N#Cc1ccc(Nc2nc(-c3ccc(O)cc3O)cs2)cc1C(F)(F)F", "Potency": "49.4 µM (active)"}
{"compound": "CC[N+](CC)(CC)CCOc1cccc(OCC[N+](CC)(CC)CC)c1OCC[N+](CC)(CC)CC", "Potency": "0.614 µM (active)"}
{"compound": "C#Cc1cccc(Nc2ncnc3cc(OC)c(OCCCCCCC(=O)NO)cc23)c1", "Potency": "22.1 µM (active)"}
{"compound": "Fc1ccccc1CNCc1ccc(-c2ccnc3[nH]ccc23)cc1", "Potency": "49.4 µM (active)"}
